# Only some compounds are listed: those with a hit (about 6.2% of all), similar ones and a draw of the others.
# HT1080 IDH1KD tx: qHTS for induction of synthetic lethality in tumor cells producing 2HG: qHTS for the HT-1080-IDH1KD cell line; 2% of 360,000 active; HT-1080 IDH1 knockdown viability, ATP luminescence, 48 h; Potency, µM (titrated, usually from 46.1 µM), without a hit: top-dose activity, negative = toxicity, usual class: cytotoxic;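 further: 0% = DMSO wells and -100% = cell-free medium wells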
#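 In this qHTS, HT-1080 cells depleted of IDH1 are exposed for 48 h at 37 °C to compound titrations. Toxicity is scored from CellTiter-Glo luminescence, with DMSO as full viability and medium alone as none.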
# HT1080-NT tox: qHTS for induction of synthetic lethality in tumor cells producing 2HG: qHTS for the HT-1080-NT fibrosarcoma cell line; HT-1080-NT fibrosarcoma viability, CellTiter-Glo ATP luminescence, 48 h; Potency, µM (titrated, usually from 46.1 µM), inactives show at the top dose activity, negative = less viability, usual class: cytotoxic; 1.6% of 360,000 active;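 further: NT is the 2HG producing partner of a matched IDH1 knockdown line; 0% = DMSO-treated cells and -100% = media-only wells without cells; nearly all actives have a fitted effect of over 55% in size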
#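 Toxicity toward the 2HG-producing NT line was scored as %Activity, normalised to DMSO and no-cell wells, from CellTiter-Glo luminescence after 48 hours' treatment.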
# ATXN viability: Viability Counterscreen for Primary qHTS for Inhibitors of ATXN expression. S2 cells (HEK-293 line with an ATXN2-luciferase reporter) viability, CellTiter-Fluor protease fluorescence, 24 h. Potency, µM (highest dose often 56.7 µM), hits mostly cytotoxic. 0.49% of 400,000 active. AID 651635, 2014; further: nearly all actives have a fitted effect of over 40% in size
# ATXN2 expr inh: Primary qHTS for Inhibitors of ATXN expression | HEK-293 ATXN2-luciferase reporter, luminescence, 24 h | Potency, µM (titrated, usually from 57 µM), without a hit: at the highest dose activity change, negative = inhibition, most hits filed as inhibitors | 0.72% of 360,000 active; further: on the % scale 0 is the no-effect control and ±100 the full control effect; nearly all actives have a fitted effect of over 55% in size
#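 qHTS (up to 57 uM final) was run with 24 h compound exposure of reporter cells at 37 °C. Each well was multiplexed: SteadyGlo luminescence measured ATXN2-luciferase expression after a fluorogenic Gly-Phe-AFC viability readout (25 uM final).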
# KB-V1 cytotox: qHTS assay for MDR1-selective chemotherapeutics: Primary screen using the drug-selected MDR subline cells KB-V1; KB-V1 MDR cells viability, CellTiter-Glo, 72 h; Potency, µM (titrated, usually from 46.1 µM), actives largely listed as cytotoxic; 3.4% of 400,000 active; AID 1347076, 2019; further: on the % scale 0 is the no-effect control and ±100 the full control effect; nearly all actives have a fitted effect of over 60% in size
#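 Readout: CellTiter-Glo luminescence, 10 min after addition. Cells: KB-V1 MDR subline, 72 h at 37 degrees C with compound. Analysis: corrected, normalized data fitted to concentration-effect curves.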
# KB-3-1 tox: qHTS assay for MDR1-selective chemotherapeutics: Primary screen using the parental adenocarcinoma cell KB-3-1 | Potency, µM (top dose mostly 46.1 µM), actives largely listed as cytotoxic | KB-3-1 viability, CellTiter-Glo ATP luminescence, 72 h | 1.4% of 400,000 active; further: on the % scale 0 is the no-effect control and ±100 the full control effect; nearly all actives have a fitted effect of over 60% in size
#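 Parental KB-3-1 adenocarcinoma cells in phenol-red-free DMEM with 10% FBS were pin-treated with compounds at several concentrations, incubated 72 h at 37 °C, and viability read by CellTiter-Glo luminescence; concentration-effect curves were fitted after normalization.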
# Active calls of the source: *; i = inactive; u = inconclusive; x = not tested or not shown; [ ] = remark or other dose. The call rests on the fitted dose curve; in most records, active means well fitted curve in the direction sought with a large enough effect; inconclusive means small, poorly fitted or top-dose-only effect, or another doubt; inactive means no such curve, though single readings can be large; an effect the other way counts as inactive or inconclusive. Potency means the concentration at half of the fitted maximal effect.
SMILES,HT1080 IDH1KD tx,HT1080-NT tox,ATXN viability,ATXN2 expr inh,KB-V1 cytotox,KB-3-1 tox
COCCCN1C(=O)C(CC(=O)NCc2cccc3ccccc23)CC(C(=O)N2CCOCC2)=C1C (stereo unspecified),20%,18%,i,-2%,i,i
Cn1c(-c2ccccn2)[n+](C)c2ccccc21,-3%,8%,i,-20%[11.3 µM],i,i
Cc1ncc2c(c1CNC(=O)c1ccc3c(c1)OCO3)CCN(C(=O)c1csc3c1CCCC3)C2,x,x,i,x,x,x
CCn1c(SCC(=O)Nc2ccc(C(C)=O)cc2)nc2nc3c(cc2c1=O)CCCC3,-9%,6%,28µM*,u,i,i
O=C(c1cc(COc2ccc3ncccc3c2)on1)N1CCCCCC1,u,3.7µM*,i,-5%[11.3 µM],i,u
CSc1nc(-c2ccccc2)c(-c2ccccc2)[nH]1,-17%,-10%,i,-1%,12µM*,u
Cc1ccc(C(=O)C(C)OC(=O)c2cc3cc([N+](=O)[O-])ccc3oc2=O)cc1 (stereo unspecified),11µM*,-15%,u,-29%,i,i
COc1ccc(NCc2cccn2-c2nnc(N3CCCCCC3)s2)cc1,x,x,i,8%,i,i
CCOC(=O)[C@]12CCCC=C1N(CCc1ccc(OC)c(OC)c1)C(=O)[C@H](CC(=O)NCCCCc1ccccc1)C2,u,u,x,x,21µM*,u
CCCn1c(=O)c2c(C(=O)OCC)cc(-c3ccco3)nc2n(CCC)c1=O,3%,3%,i,-6%,18µM*,i
O=C(Nc1ccccc1)C1=C(c2ccccc2)S(=O)(=O)CCS1(=O)=O,3.3µM*,23µM*,8.9µM*,5.6µM*,i,u
COc1ccc(-c2cnc3c(NC=O)cc(-c4ccccc4OC)cn23)cc1OC,0.18µM*,0.046µM*,i,18µM*,1.2µM*,0.18µM*
NC(=O)c1ccccc1NC(=O)CSc1nc2ccccc2c(=O)[nH]1,u,13µM*,i,8%,x,x
Cc1c(Cl)cccc1NC(=O)CNS(=O)(=O)c1cccs1,x,x,i,3%,i,i
COc1ccccc1Nc1nc(NCc2ccco2)c2ccccc2n1,23µM*,21µM*,i,-30%,u,i
CCc1cccc(CC)c1NC(=O)CSc1nc2ccc(N3C(=O)C4C(C3=O)[C@H]3C=C[C@@H]4C3)cc2s1 (stereo partly specified),26µM*,2%,i,-19%,i,i
COc1ccccc1-c1ncn(Cc2cccc(-c3ccccc3)c2)c1CC(C)C,u,18µM*,11µM*,11µM*,16µM*,u
O=C(NCCC1CCCCN1S(=O)(=O)c1ccc(F)cc1)C(=O)Nc1ccccc1F (stereo unspecified),-2%,0%,i,-3%,i,i
CC(CCc1ccccc1)NC(=O)c1ccc(C(=O)NC(C)CCc2ccccc2)cc1 (stereo unspecified),u,u,u,6.3µM*,i,i
O=C(CCN1Cc2ccccc2OC(c2ccccc2F)C1)N1CCC(N2CCCC(O)C2)CC1 (stereo unspecified),x,x,i,x,x,x
c1ccc2c(c1)C1=NCCN1c1ccccc1-2,16µM*,u,i,x,12µM*,u
Cc1ccc(S(=O)(=O)N2CCOCC2)cc1C(=O)N1CCN(c2ncccn2)CC1,0%,-1%,i,0%,i,i
O=S(=O)(c1ccc(F)cc1)N1CCC(c2nc3ccccc3[nH]2)CC1,-1%,-25%,i,11%,u,i
CCCn1c2ccccc2c2cnn(CC(=O)NCCCN3CCCCC3)c(=O)c21,-3%,0%,i,-5%,i,i
CC1(C)CC(=O)C(C2C3=C(CC(C)(C)CC3=O)Oc3ccccc32)C(=O)C1 (stereo unspecified),-6%,28%,i,1%,i,i
SMILES,HT1080 IDH1KD tx,HT1080-NT tox,ATXN viability,ATXN2 expr inh,KB-V1 cytotox,KB-3-1 tox
O=S(=O)(c1cccc(Cl)c1)N1CCC(c2nc3ccccc3[nH]2)CC1,-7%,-6%,i,0%,8.2µM*,i
C(=C\c1ccccc1)/CN1CCN(C(c2nnnn2C2CCCC2)C2CC2)CC1 (stereo unspecified),-8%,-10%,u,0%,i,i
CCCCN(C(=O)CSc1ncn[nH]1)c1c(N)n(Cc2ccccc2)c(=O)[nH]c1=O,-2%,-1%,i,5%,i,i
Cc1ccc(CNC(=O)CCCN2C(=O)CCn3nc(-c4cn(C)c5ccccc45)cc32)cc1,x,x,i,11%,i,i
CC(=O)Nc1c(O)cc(Br)c2nonc12,x,x,x,x,u,i
Nc1ccc(S(=O)(=O)NNC(=O)C(=O)NNc2ccccc2)cc1,u,10µM*,i,-12%,i,i
Cc1ccc(NC(=O)CN2CCSc3ccc(S(=O)(=O)N4CCCC4)cc32)cc1C,x,x,14µM*,-33%,10µM*,u
CC(=O)N1c2c(cc(Br)cc2S(=O)(=O)Nc2ccc(OC(F)(F)F)cc2)CC1C (stereo unspecified),x,x,i,u,i,i
COc1ccc(-c2oc3ncn4nc(Cc5ccccc5)nc4c3c2-c2ccc(OC)cc2)cc1,7%,10%,i,-7%,3.7µM*,i
CCOc1ccc(NC(=O)CSc2nc3c(c(=O)n2C)SC(C)C3)cc1 (stereo unspecified),-1%,14%,i,u,i,i
CNS(=O)(=O)c1cnccc1N1CCN(c2cccc(Cl)c2)CC1,1%,-10%,i,-16%,i,i
Cc1ccc(CNC(=O)C2CCCN(Cc3nc(-c4cccc(C)c4)oc3C)C2)cc1 (stereo unspecified),x,x,x,x,i,i
COc1cc(C(=O)NC2CCN(C)CC2)ccc1Nc1ncc2c(n1)N(C1CCCCC1)CCC(=O)N2C,4.6µM*,u,u,0%,i,u
C#C[C@]1(O)CC[C@H]2[C@H]3CCc4cc(OC)ccc4[C@H]3CC[C@@]21C,x,x,x,-1%,x,x
Cc1cc(C)c(S(=O)(=O)N2CCCOC2CNC(=O)C(=O)NCc2cccs2)c(C)c1 (stereo unspecified),3%,-1%,i,6%,18µM*,i

# Compound activity from PubChem.
